Screens as filed in PubChem.
HT1080 IDH1KD tx – HT-1080 IDH1 knockdown cell toxicity (counter line) | HT-1080 IDH1 knockdown viability, ATP luminescence, 48 h | Potency, µM (top dose mostly 46.1 µM), usual class: cytotoxic | 2% of 360,000 active | AID 686971
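Assay cells: HT-1080 with IDH1 knockdown, 750 per well, RPMI/5% FBS. Exposure: 48 h at 37 °C following 2 h pre-incubation. Read: CellTiter-Glo luminescence; fitted concentration-response, curve class assigned.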
TDP1 cell CPT – growth inhibition of DT40 Tdp1-/-;hTDP1 cells with camptothecin (screen for TDP1 inhibitors) | chicken DT40 Tdp1-/-;hTDP1 cells + 20 nM CPT, ATP luminescence, 48 h | Potency, µM (doses to about 46.2 µM), most hits filed as inhibitors | 12% of 420,000 active | AID 686979; note: nearly all actives have a fitted effect of over 55% in size
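Chicken DT40 Tdp1-/- cells stably complemented with human TDP1 were seeded at 400 cells/well in medium containing 20 nM camptothecin, exposed to pin-transferred compounds, and grown at 37 °C for at least 48 hr. Viability was read as ATP luminescence.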
DT40 TDP1 no CPT – qHTS for Inhibitors of human tyrosyl-DNA phosphodiesterase 1 (TDP1): qHTS in cells in absence of CPT; DT40 Tdp1-/- hTDP1 cells, no CPT, ATP luminescence, 48 h; Potency, µM (titrated, usually from 46.2 µM), actives largely listed as inhibitors; 15% of 420,000 active; note: nearly all actives have a fitted effect of over 55% in size
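Stably hTDP1-transfected Tdp1-null chicken DT40 cells were treated with library compounds minus camptothecin and grown for at least 48 hr at 37 °C, after which cellular ATP was quantified by luminescence.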
HT1080-NT tox – kills 2HG-producing HT-1080-NT fibrosarcoma cells; HT-1080-NT fibrosarcoma viability, CellTiter-Glo ATP luminescence, 48 h; Potency, µM (titrated, usually from 46.1 µM), hits mostly cytotoxic; 1.6% of 360,000 active;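 note: NT is the 2HG producing partner of a matched IDH1 knockdown line; nearly all actives have a fitted effect of over 55% in size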
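Viability of the 2HG-overproducing fibrosarcoma line after 48 hours of compound exposure at 37 degrees C was determined by luminescence with CellTiter-Glo, and concentration-effect curves were then fitted and categorized.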
IL1B secr inh – inhibitors of inflammasome signaling (IL-1 beta secretion); 4.7% of 360,000 active; activity change, % at 57.5 µM; THP-1 LPS/ATP IL-1B secretion, AlphaLISA, 16 h; active compounds read low; in the data active = activity change below about -50%; inconclusive = mostly about -30% to -49%
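THP-1 cells pretreated 1 hr with compounds (up to 57.5 uM final), then stimulated with LPS (250 ng/mL final) plus ATP (1.25 mM final); secreted IL-1B measured by AlphaLISA after 16 hr, decreased signal indicating inhibition.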
A number is an active result; ! = a repeat was not active; [ ] = remark or other dose. Compounds with a hit are over-represented: about 19% of the library has one in this group of screens. Unless noted, calls come from the whole dose curve; as a rule, active = well fitted curve in the direction sought with a large enough effect; inconclusive = small, poorly fitted or top-dose-only effect, or another doubt; inactive = no such curve, though single readings can be large; an effect the other way counts as inactive or inconclusive.

`CN(C)CCNc1oc(-c2ccc(COc3ccc(Cl)cc3)o2)nc1C#N` gave TDP1 cell CPT 16.4µM and DT40 TDP1 no CPT 8.2µM.
`COc1cc(Cl)c(C)cc1NC(=O)CNC(=O)Cn1cnc2ccccc2c1=O` gave HT1080 IDH1KD tx inactive, TDP1 cell CPT inactive, DT40 TDP1 no CPT inactive, HT1080-NT tox inactive[9.24 µM] and IL1B secr inh inactive.
Screening S=C1NC[C@H](CC2CCCCC2)N1CCc1cccc2ccccc12 returned HT1080 IDH1KD tx inactive, TDP1 cell CPT inconclusive, DT40 TDP1 no CPT inconclusive, HT1080-NT tox inactive and IL1B secr inh inactive.
Screening O=C(NNC(=S)Nc1ccccc1)c1ccccc1[N+](=O)[O-] returned HT1080 IDH1KD tx inactive, TDP1 cell CPT inactive, DT40 TDP1 no CPT inactive, HT1080-NT tox inactive and IL1B secr inh -73.
Screening COc1cccc(C(=O)Nc2ccc3nc(SCc4ccc(C)cc4)sc3c2)c1 returned TDP1 cell CPT 16µM and DT40 TDP1 no CPT 16µM.
CN1CCc2c(sc(NC(=O)c3ccc(C(=O)c4ccccc4)cc3)c2C(N)=O)C1 was read as HT1080 IDH1KD tx inactive, TDP1 cell CPT inactive, DT40 TDP1 no CPT inactive, HT1080-NT tox inactive and IL1B secr inh inactive.
Screening COc1cccc(/C=N/NC(=O)c2cnn(-c3ccccc3)c2N)c1 returned HT1080 IDH1KD tx inactive, TDP1 cell CPT inconclusive, DT40 TDP1 no CPT 21µM, HT1080-NT tox inactive and IL1B secr inh inactive.
Screening CC1(Oc2cccc(F)c2)CCN(Cc2csc3ccccc23)C1 (stereo unspecified) returned HT1080 IDH1KD tx inactive, TDP1 cell CPT inconclusive, DT40 TDP1 no CPT inconclusive, HT1080-NT tox inactive and IL1B secr inh inactive.
Screening COc1cc(CNc2ccc3[nH]c(=O)[nH]c3c2)cc(Br)c1OCc1ccc(F)cc1 returned HT1080 IDH1KD tx inactive, TDP1 cell CPT 7.3µM, DT40 TDP1 no CPT 15µM and HT1080-NT tox inactive.
For COc1ccc(Nc2nnc(SCC(=O)c3cc(C)n(CC4CCCO4)c3C)s2)cc1 (stereo unspecified) the results were HT1080 IDH1KD tx inactive, TDP1 cell CPT 18µM, DT40 TDP1 no CPT inconclusive, HT1080-NT tox inactive and IL1B secr inh inactive.
For Cc1cc(F)ccc1S(=O)(=O)N1CCCCC1CCNC(=O)C(=O)NCc1ccccn1 (stereo unspecified) the results were HT1080 IDH1KD tx inactive, TDP1 cell CPT inconclusive, DT40 TDP1 no CPT 16.4µM, HT1080-NT tox inactive and IL1B secr inh inactive.
Screening NC(=S)NN=C(c1ccc(F)cc1)C1CC1 returned HT1080 IDH1KD tx inactive, TDP1 cell CPT 20.6µM, DT40 TDP1 no CPT inconclusive, HT1080-NT tox inactive and IL1B secr inh -86.1.
For Cc1ccc(-c2nnc3ccccc3c2C(=O)Nc2ccccc2F)cc1 the results were TDP1 cell CPT inactive and DT40 TDP1 no CPT inactive.
`CCSc1nc(N2CCCCC2)c2c(c1C#N)CCCC2` gave HT1080 IDH1KD tx inactive, TDP1 cell CPT inconclusive, DT40 TDP1 no CPT 16.4µM, HT1080-NT tox inactive and IL1B secr inh inactive.
For COc1ccc(CCNC(=O)c2ccc3c(c2)CCN3S(C)(=O)=O)cc1OC the results were TDP1 cell CPT inactive and DT40 TDP1 no CPT inconclusive.
For CC(Cl)C(=O)c1ccc2c(c1)CCN2C(=O)C1CC1 (stereo unspecified) the results were HT1080 IDH1KD tx inactive, TDP1 cell CPT inconclusive, DT40 TDP1 no CPT inconclusive, HT1080-NT tox inactive and IL1B secr inh -63.
For COc1ccc(CCN2C(=O)c3ccccc3C2c2nnnn2Cc2ccccc2)cc1OC (stereo unspecified) the results were HT1080 IDH1KD tx inactive, TDP1 cell CPT inconclusive, DT40 TDP1 no CPT inconclusive, HT1080-NT tox inactive and IL1B secr inh inactive.
Screening Cc1ccc2c(c1)C(c1ccccc1)N(C(=O)COc1ccc(Cl)cc1Cl)CC(=O)N2 (stereo unspecified) returned TDP1 cell CPT 21µM and DT40 TDP1 no CPT 21µM.
For O=C(Cn1cc(SCc2ccccc2Cl)c2ccccc21)N1CCOCC1 the results were HT1080 IDH1KD tx inactive, TDP1 cell CPT inconclusive, DT40 TDP1 no CPT inconclusive, HT1080-NT tox inactive and IL1B secr inh inactive.
For CCOC(=O)Cc1csc(NC(=O)c2ccc(N3CCOCC3)cc2[N+](=O)[O-])n1 the results were HT1080 IDH1KD tx inactive, TDP1 cell CPT 23µM, DT40 TDP1 no CPT inconclusive, HT1080-NT tox inactive[9.24 µM] and IL1B secr inh inactive.
COc1cccc(/C(C)=N/Nc2ccc(S(=O)(=O)N3CCCCC3)cn2)c1 was read as HT1080 IDH1KD tx inactive, TDP1 cell CPT inconclusive, DT40 TDP1 no CPT 2.9µM, HT1080-NT tox inactive and IL1B secr inh inactive.
Screening Cc1ccc(N2CC(C(=O)OCC(=O)NNC(=O)c3ccccc3)CC2=O)cc1 (stereo unspecified) returned HT1080 IDH1KD tx inactive, TDP1 cell CPT inactive, DT40 TDP1 no CPT inactive, HT1080-NT tox inactive and IL1B secr inh inactive.
NC(=NCCCCCCN=C(N)/N=C(\N)Nc1ccc(Cl)cc1)/N=C(\N)Nc1ccc(Cl)cc1 was read as HT1080 IDH1KD tx 18.4µM!, TDP1 cell CPT 16.4µM!, DT40 TDP1 no CPT 13µM!, HT1080-NT tox 14.6µM! and IL1B secr inh -100.0!.
`CCOc1ncccc1C(=O)N1CCN(C(=O)c2ccccc2)CC1` gave HT1080 IDH1KD tx inactive, TDP1 cell CPT inactive, DT40 TDP1 no CPT inactive, HT1080-NT tox inactive and IL1B secr inh inactive.
CCc1ccc(/C=C2\SC(=S)N(CCC(=O)NCCCN3CCOCC3)C2=O)cc1 was read as HT1080 IDH1KD tx inconclusive, TDP1 cell CPT inconclusive, DT40 TDP1 no CPT inconclusive, HT1080-NT tox inconclusive and IL1B secr inh -88.
For COc1cccc(/C=C/c2nc3ccccc3c(=O)n2-c2ccc(C)c(C)c2)c1OC the results were TDP1 cell CPT 10µM and DT40 TDP1 no CPT 8.2µM.
CCOC(=O)N1CCN(C(=O)C2CCCN(S(=O)(=O)c3ccc(F)cc3)C2)CC1 (stereo unspecified) was read as HT1080 IDH1KD tx inactive, TDP1 cell CPT inconclusive, DT40 TDP1 no CPT inactive, HT1080-NT tox inactive and IL1B secr inh inactive.
For CCN1CCCC1CNC(=O)c1cc2c(-c3ccc(Cl)cc3)nn(C)c2s1 (stereo unspecified) the results were HT1080 IDH1KD tx 20.6µM, TDP1 cell CPT 18.4µM, DT40 TDP1 no CPT 18.4µM, HT1080-NT tox 25.9µM and IL1B secr inh -84.8.
For Cc1ccc2nc(-c3ccc(C)o3)c(Nc3ccc(F)cc3)n2c1 the results were HT1080 IDH1KD tx inactive, TDP1 cell CPT inactive, DT40 TDP1 no CPT inconclusive and HT1080-NT tox inactive.
Screening CC(=O)Nc1ccc(C(=O)Nc2ccc(S(=O)(=O)N3CCOCC3)cc2)cc1 returned HT1080 IDH1KD tx inactive, TDP1 cell CPT inactive, DT40 TDP1 no CPT inactive, HT1080-NT tox inactive and IL1B secr inh inactive.
CC(C)Cn1c2c(c(O)c(C(=O)Nc3nc4ccccc4s3)c1=O)CCCC2 was read as HT1080 IDH1KD tx inactive, TDP1 cell CPT inconclusive, DT40 TDP1 no CPT inconclusive, HT1080-NT tox inactive and IL1B secr inh inactive.
Screening C/C(=N/NC(=O)CNC(=O)c1ccccc1F)c1ccc2c(c1)CCCC2 returned HT1080 IDH1KD tx inactive, TDP1 cell CPT inconclusive, DT40 TDP1 no CPT inconclusive, HT1080-NT tox inactive and IL1B secr inh inactive.
